Reference: the supplement of paper PMC10338343
± gives the standard deviation. In all, about 8,200 sequences were measured (“pre-steady-state target cleavage rate”: median about 0.024, highest 2% from about 1.3 on). The sample as a whole holds a higher share of the highest values than the screen did.

Test system: MIWI (PIWIL1) piRISC loaded with L1MC piRNA (30 nt)
Test: pre-steady-state target cleavage rate (min^-1); MIWI and MILI are mouse PIWI proteins and EfPiwi is from a freshwater sponge; tags in brackets are library labels; higher = faster piRNA-guided slicing of the target
Settings: guide: L1MC piRNA 5'p-UAACUAAAUACUAUGCAAGCUGUAGGUCCU
How it was run: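 Active affinity-purified piRISC carrying one synthetic guide (1 nM) was mixed with a transcribed, DNA-blocked target RNA library […] in HEPES–potassium acetate buffer at 33 °C for 0–8 or 0–960 min, with or without 500 nM GTSF1 partner protein. Uncleaved targets were then sequenced and normalised to depth and to weakly complementary targets. Three trials were pooled, and k3 was capped at 0.0001 min^-1. A burst-and-steady-state fit was applied to obtain the pre-steady-state cleavage rate.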

[1] = auxiliary factor: 500 nM mouse GTSF1
[2] = auxiliary factor: none (no GTSF1)
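Also: 1 nM active piRISC with 0.1 nM target library at 33 °C single turnover.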

Sequence	pre-steady-state target cleavage rate [1]	pre-steady-state target cleavage rate [2]
AGGACCUACAGCUCGCAUAGUAUUUAGUUA	1.35 ± 0.068	0.0694 ± 0.013
UCGACGUACAGCUUGCAAAGUAUUUAGUUA	1.26 ± 0.043	0.0364 ± 0.0077
UCCACGUACAGCUUGCAUAGUAUUUAGUAA	0.521 ± 0.032	0.0319 ± 0.0057
AAGGACCUACAGCUUGCAUAGUAUUUAGUUA	1.29 ± 0.071	0.0755 ± 0.014
UGGACCUUCAGGUUGCAUAGUAUUUAGUUA	1.14 ± 0.099	0.0476 ± 0.01
UCCACCUUCAGCUUGCAAAGUAUUUAGUUA	1.17 ± 0.038	0.0305 ± 0.0063
UCCUCCUACACCUAGCAUAGUAUUUAGUUA	0.657 ± 0.057	0.0111 ± 0.0022
UCGAGGUACAGCUUGCAUAGUAUUUUCAAA	0.278 ± 0.038	0.00215 ± 0.0021
UGGCCUACAGCUUGCAUAGUAUUUAGUUA	1.46 ± 0.076	0.0761 ± 0.014
AGGAGCUACAGCUUGCAUAGUAUUUAGUAA	1.02 ± 0.092	0.0616 ± 0.012
UGGACCUACAGCUUGCAUAGUAUUUUAGUUA	1.38 ± 0.079	0.0467 ± 0.012
UCCACCGUACAGCUUGCAUAGUAUUUAGUUA	1.18 ± 0.054	0.0628 ± 0.012
UCCACCUACAGCUCUGCAUAGUAUUUAGUUA	0.862 ± 0.063	0.0214 ± 0.0048
AGGACCUACAGCUUGCUUAGUAUUUAGUUA	1.43 ± 0.071	0.066 ± 0.015
AGCUGCUACAGCUUGCAUAGUAUUUAGUAA	0.977 ± 0.11	0.0202 ± 0.0038
UGGACCUACAGCUUGCAUAGUAUUAUAGUUA	1.24 ± 0.062	0.052 ± 0.011
UCCUCCUUCAGCUUGCUUAGUAUUUAGUUA	1.31 ± 0.054	0.0243 ± 0.0053
UCCUGGAUCAGCAUGCAUAGUAUUUUGUUA	0.517 ± 0.03	0.00866 ± 0.003
AGGACCUACAGCUUUGCAUAGUAUUUAGUUA	1.2 ± 0.066	0.0552 ± 0.012
UCCUCCUACAGCAUGGAUAGUAUUUAGUUA	1.38 ± 0.067	0.0219 ± 0.0037
UCCUGGUACAGCUACCAUAGUAUUUAGUUA	0.366 ± 0.05	–

Sequence	pre-steady-state target cleavage rate [1]	pre-steady-state target cleavage rate [2]
AGGACCUACAGCUUGCAUUGUAUAUAGUUA	0.395 ± 0.031	0.0219 ± 0.0046
UCGAGCUACAGCUUGCAUAGUAUUUUGUUA	1.06 ± 0.06	0.0528 ± 0.0088
UCCUGGAUCAGCUUGCAAACUAUUUAGUUA	0.0815 ± 0.0098	0.00677 ± 0.003
UCCACCUACAGCUUGCAUUCAAUUUAGUUA	0.0179 ± 0.0084	–
UCCAGCUACAGCUUGCAUAGUAUUAAGUUA	0.558 ± 0.043	0.015 ± 0.0026
UCGACUACAGCUUGCAUAGUAUUUAGUUA	1.3 ± 0.049	0.0713 ± 0.012
UCCUGGUACAGCUUGCAUAGUAUUAUCAAA [g7:g24:cont:t1A]	0.124 ± 0.024	–
ACGAGCUACAGCUUGCAUAGUAUUUAGUUA	1.54 ± 0.057	0.094 ± 0.016
UGGACCUACAGCUUGCAUACAAUUUAGUAA	0.00447 ± 0.0027	–
UCCUGGAUCAGCUUGCAUAGUAUUUAGUUC [g2:g22:cont:t1C]	1.14 ± 0.052	0.0609 ± 0.012
UCCUCCUACAGCUUGCAAAGUUUUUAGUUA	0.352 ± 0.029	0.0137 ± 0.0033
UCGAGCUACACCUUGCAUAGUAUUUAGUUA	1.01 ± 0.046	0.0524 ± 0.0089
UCCUCCUGCAGCUUGCAUAGUAUUUAGUUA	1.1 ± 0.053	0.0513 ± 0.0088
UCCUGGAUGAGCUUGCAUAGUUUUUUGUUA	0.0806 ± 0.014	0.0177 ± 0.0048
UGGACCUUCAGCUUGCUUAGUAUUUAGUUA	1.49 ± 0.09	0.0441 ± 0.011
UCGACCUACAGCUUCGAUAGUAUUUAGUUA	0.911 ± 0.058	0.00251 ± 0.0018
UCCUGGUUCAGCUUGCAUUGUAUUUAGUUA	0.61 ± 0.028	0.0343 ± 0.01
UCGCACCUACAGCUUGCAUAGUAUUUAGUUA	1.06 ± 0.13	0.0648 ± 0.015
UCCUGGAACAGCUUGCAUAAGUAUUUAGUUA	0.00489 ± 0.0033	–
UGGACCAACAGCUUGCAUAGUAUUUAGUAA	1.17 ± 0.06	0.0641 ± 0.015
UCCACCUCCAGCUUGCAUAGUAUUUAGUUA	0.89 ± 0.033	0.0442 ± 0.0078

Sequence	pre-steady-state target cleavage rate [1]	pre-steady-state target cleavage rate [2]
UGGGACCUACAGCUUGCAUAGUAUUUAGUUA	1.11 ± 0.1	0.134 ± 0.033
UGGACCUACAGCUUGCAUGGUAUUUAGUUA	1.38 ± 0.079	0.0478 ± 0.01
AGGACCUACAGCUUGGAUAGUAUAUAGUUA	0.736 ± 0.053	0.0336 ± 0.0076
UCAACCUACAGCUUGCAUAGUAUUUAGUUA	1.43 ± 0.04	0.0646 ± 0.011
UCGACCUACAGGUUGCAUAGUAUUUAGUUA	1.14 ± 0.053	0.0468 ± 0.0088
UCCUGGAUGUGCUUGACAUAGUAUUUAGUUA	0.0551 ± 0.0082	–
UCGACCAACAGCAUGCAUAGUAUUUAGUUA	1.33 ± 0.037	0.033 ± 0.0067
UCGACCUUGAGCUUGCAUAGUAUUUAGUUA	0.789 ± 0.057	0.0478 ± 0.0086
UCCUGGAACAGCUUGCAGUAGUAUUUAGUUA	0.00503 ± 0.0043	–
UGGACCUACAGCUUGCAAAGUAUUUAGUAA	1.13 ± 0.074	0.0219 ± 0.006
UCCUGGUACAGGAAGCAUAGUAUUUAGUAA	0.0592 ± 0.011	–
UCGACGAACAGCUUGCAUAGUAUUUAGUAA	0.962 ± 0.062	0.0577 ± 0.013
UCCUGGAUCAGCUUGCAUACUAAUUAGUUA	0.0563 ± 0.0091	0.00771 ± 0.0023
UCCUGCUACAGCUUGCAUUGUUUUUAGUUA	0.0845 ± 0.0095	0.00988 ± 0.0021
AGGUCCUACAGCUUGCAUAGUAUUAAGUUA	0.381 ± 0.034	0.054 ± 0.013
UCCUCACUACAGCUUGCAUAGUAUUUAGUUA	0.676 ± 0.03	0.0551 ± 0.0082
UCGUGGUACAGCUUGCAUAGUAUUUAGAAA	0.305 ± 0.029	0.00755 ± 0.0023
UGGACCUACAGCUUGCAUAGUAUUAAGUUA	0.719 ± 0.06	0.0363 ± 0.006
UGGACCUACAGCUCGCAUAGUAUUUAGUUA	1.54 ± 0.096	0.0604 ± 0.0083
